Outcome and potentiation data for six compounds are collected here from PubChem BioAssay.

Assay [1] deals with TRPC4 beta (transient receptor potential cation channel C4), mouse. Put plainly: TRPC4 cation channel opening, retest – cell-based, Fluo4 calcium, HEK293 TRPC4beta/mu-opioid, duplicates, 10 µM, confirmation (AID 2426;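 active = fluorescence ratio normalized to control raised more than 50% in primary screen plus both repeat runs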). The conditions noted are these: Fluo4 calcium fluorescence, at 10 µM; stronger effect = higher value.
For assay [2], the system named is transient receptor potential cation channel C4 beta (TRPC4), mouse. Put plainly: TRPC4 cation channel opening, second retest – cell-based, second round, Fluo4, HEK293 TRPC4beta/mu-opioid, 1 µM, confirmation (AID 2461). The conditions noted are these: Fluo4 calcium fluorescence, at 1 µM; stronger effect = higher value.
Assay [3] relates to TRPC4 (transient receptor potential cation channel C4 beta), mouse. Briefly: potentiation of DAMGO EC20 TRPC4 response – cell-based, second round, Fluo-4, HEK293 TRPC4beta/mu-opioid, 1 µM, confirmation (AID 2554;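 active = primary screen hit whose fluorescence ratio, in both repeats, exceeds the weak agonist control mean by 3 SD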). The settings on record: DAMGO EC20, Fluo-4 calcium flux, at 1 µM; stronger effect = higher value. On the technique in general: Calcium flux is commonly read through the fluorescence of an indicator in the cells.

Assay [4] concerns TRPC4 beta (transient receptor potential cation channel C4), mouse. Put plainly: potentiation of DAMGO EC20 TRPC4 response – cell-based, Fluo-4, HEK293 TRPC4beta/mu-opioid, confirmation (AID 2555;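 active = primary screen hit whose calcium fluorescence ratio, in both repeats, exceeds the weak agonist control mean by 3 SD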). The settings on record: DAMGO EC20, Fluo-4 calcium flux, at 10 µM; stronger effect = higher value.
For assay [5], the target named is Short transient receptor potential channel 4 (Mus musculus) (UniProt Q9QUQ5). Briefly: blockers of DAMGO-evoked TRPC4 calcium flux – cell-based, Fluo4, HEK293 TRPC4beta/mu-opioid, confirmation (AID 2636;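 active = calcium signal cut by more than 3 SD below the full-agonist control yet still positive, in both repeats and the earlier primary screen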). The settings on record: at 10 µM; stronger effect = higher value.
Chain of Short transient receptor potential channel 4 (Mus musculus) (Q9QUQ5 whole entry, looked up): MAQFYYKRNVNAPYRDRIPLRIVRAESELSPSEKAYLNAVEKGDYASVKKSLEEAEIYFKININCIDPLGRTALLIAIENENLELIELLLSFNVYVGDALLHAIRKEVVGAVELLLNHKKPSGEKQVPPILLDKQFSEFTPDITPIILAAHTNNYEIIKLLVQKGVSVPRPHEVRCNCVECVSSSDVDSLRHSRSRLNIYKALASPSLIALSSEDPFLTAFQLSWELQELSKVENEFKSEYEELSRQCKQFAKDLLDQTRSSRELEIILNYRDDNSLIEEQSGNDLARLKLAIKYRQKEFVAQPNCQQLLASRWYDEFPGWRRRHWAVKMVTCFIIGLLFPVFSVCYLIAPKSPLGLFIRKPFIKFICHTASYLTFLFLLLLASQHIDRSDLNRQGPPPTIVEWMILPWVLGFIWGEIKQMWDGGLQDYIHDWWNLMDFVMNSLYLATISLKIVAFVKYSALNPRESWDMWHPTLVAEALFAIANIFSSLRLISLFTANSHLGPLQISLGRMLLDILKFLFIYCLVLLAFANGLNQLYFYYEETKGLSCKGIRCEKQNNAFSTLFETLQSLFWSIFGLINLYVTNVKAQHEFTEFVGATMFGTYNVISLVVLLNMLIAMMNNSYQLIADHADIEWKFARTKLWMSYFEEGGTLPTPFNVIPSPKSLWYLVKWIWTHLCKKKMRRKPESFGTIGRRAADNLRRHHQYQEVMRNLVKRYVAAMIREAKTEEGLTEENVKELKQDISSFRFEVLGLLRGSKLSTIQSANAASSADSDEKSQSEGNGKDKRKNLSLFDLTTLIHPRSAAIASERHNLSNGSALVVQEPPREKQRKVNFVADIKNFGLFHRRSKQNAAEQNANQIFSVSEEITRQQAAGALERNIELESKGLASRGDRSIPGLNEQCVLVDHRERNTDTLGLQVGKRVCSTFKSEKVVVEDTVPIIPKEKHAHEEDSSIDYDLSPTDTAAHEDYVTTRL
For assay [6] the target is unchanged. Put plainly: blockers of DAMGO-evoked TRPC4 calcium flux – cell-based, second round, Fluo4, HEK293 TRPC4beta/mu-opioid, 1 µM, confirmation (AID 2637;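 active = calcium signal ratio cut to more than 3 SD under the fully stimulated control mean yet still positive, in both repeats and the primary screen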). The conditions noted are these: at 1 µM; stronger effect = higher value.
For assay [7] the target is unchanged. Briefly: calcium entry via TRPC4 opening agents – cell-based, HEK293 TRPC4/mu-opioid, Fluo-4 calcium, dose response (AID 434937;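 active = primary screen activator hit with a dose response curve and TRPC4 channel activation at any tested dose; inactive = no activation, no dose response, or not a primary hit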). The conditions noted are these: HEK293 TRPC4 cells, Fluo-4 calcium fluorescence ratio; series mostly up to 20 µM.
The target is the same in assay [8]. Put plainly: potentiation of DAMGO-evoked TRPC4 calcium signal – cell-based, HEK293 TRPC4/mu-opioid, Fluo-4 calcium, EC20 DAMGO, dose response (AID 434941;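 active = earlier screen potentiator hit that boosts the TRPC4 ion channel at some dose, with a dose response; inactive = no potentiation, no dose response, or not a prior hit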;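 note: calcium entry triggered by an EC20 dose of DAMGO at the co-expressed mu-opioid receptor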). The conditions noted are these: HEK293 TRPC4/mu-opioid cells, Fluo-4 calcium fluorescence; series mostly up to 20 µM.
The target is the same in assay [9]. Briefly: block of DAMGO-driven TRPC4 calcium entry – cell-based, HEK293 TRPC4/mu-opioid, Fluo-4 calcium, dose response (AID 434942;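 active = primary screen inhibitor hit that blocks the TRPC4 channel at some tested dose, yielding a dose curve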). The settings on record: HEK293 TRPC4/mu-opioid cells, DAMGO-evoked Fluo-4 calcium ratio; series mostly up to 20 µM.
Assay [10] addresses Short transient receptor potential channel 6 (Mus musculus) (UniProt Q61143). Put plainly: TRPC6 blockade by TRPC4 inhibitor hits – cell-based, HEK293, membrane potential dye, duplicate, selectivity assay for TRPC4 inhibitor project, confirmation (AID 434948;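 active = active in primary screen and both duplicates, each dropping signal beyond three positive-control SD with fluorescence still positive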). The conditions noted are these: HEK293 TRPC6, membrane potential dye fluorescence, at 10 µM, stimulated with maximal-effect acetylcholine; stronger effect = higher value.

The target is the same in assay [11]. Briefly: TRPC6 opening by TRPC4 activator hits – cell-based, HEK293, membrane potential dye, duplicate, selectivity assay for TRPC4 activator project, confirmation (AID 434950;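 active = membrane potential signal rise above negative control mean plus 3 SD in both duplicates, also active in the earlier TRPC4 screen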). The settings on record: HEK293 TRPC6, membrane potential fluorescence, at 10 µM; activation: stronger effect = higher value; outcome: activation.
For assay [12] the target is unchanged. Put plainly: positive modulators of mouse TRPC6 channel – HEK293 cells, membrane potential dye, duplicate, selectivity assay for TRPC4 potentiator project, confirmation (AID 434952;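 active = compound raising the membrane signal above positive-control mean plus 3 SD in both repeats, and a primary screen hit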). The settings on record: HEK293 TRPC6, membrane potential dye fluorescence, at 10 µM, maximal acetylcholine added after compound; stronger effect = higher value.
In assay [13] the target is Short transient receptor potential channel 4 (Mus musculus) (UniProt Q9QUQ5). Briefly: calcium flux activators in TRPC4/5HT1a cells, counter-screen for TRPC4 activator project, cell-based, second counter screen, HEK293 TRPC4/5HT1a, Fluo-4 (AID 434977;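 active = calcium signal rise above buffer-control mean plus 5 SD in both duplicates, and also a hit in the primary screen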). The settings on record: Fluo-4 calcium flux, at 10 µM; stronger effect = higher value.
A short description of assay [14]: serotonin-gated TRPC4 signal block – cell-based, second counter screen, HEK293 TRPC4/5HT1a, Fluo-4, counter-screen for TRPC4 inhibitor project, confirmation (AID 434978;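 active = primary screen active whose calcium signal fell more than 3 SD beyond the full-serotonin control mean in both duplicate plates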;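 note: serotonin given first at submaximal then at maximal dose after compound preincubation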). The conditions noted are these: Fluo-4 calcium flux, at 10 µM, serotonin added to trigger calcium flux; stronger effect = higher value. A general note: The purpose of a counterscreen is to sort out artefacts and off-target activity.

For assay [15], the system named is TRPC4 (mouse), co-expressed with 5HT1a in HEK293. Put plainly: enhancement of serotonin-evoked TRPC4 response – cell-based, second counter screen, HEK293 TRPC4/5HT1a, Fluo-4, counter-screen for TRPC4 potentiator project, confirmation (AID 434979;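 active = signal rise over 3 SD above mean of control wells given weak agonist, in both repeats and first screen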). The settings on record: Fluo-4 calcium flux, at 10 µM, serotonin added at its EC20 dose; stronger effect = higher value.
The nature of assay [16]: nonspecific calcium rise without TRPC4 – cell-based, HEK293 mu-opioid receptor line, counter-screen for TRPC4 activator project, confirmation (AID 449723;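 active = hit in primary screen, with calcium signal over 5 SD above buffer well mean in both duplicates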;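 note: counter screen cells carry the mu-opioid receptor alone and lack TRPC4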). The conditions noted are these: HEK293 mu-opioid cells, Fluo-4 calcium fluorescence, at 10 µM; stronger effect = higher value.
Assay [17] can be described thus: nonspecific potentiation of DAMGO calcium response – cell-based, HEK293 mu-opioid receptor line, counter-screen for TRPC4 allosteric potentiator project, confirmation (AID 449724;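 active = calcium signal rise more than 3 SD above the low-dose agonist control mean, in both duplicate plates and the primary screen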;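 note: HEK293 cells carrying mu-opioid receptor only with no TRPC4 channel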). The conditions noted are these: HEK293 mu-opioid receptor cells, Fluo-4 calcium flux, at 10 µM, compound added before EC20 DAMGO stimulus; stronger effect = higher value.

For part of these data: Potency and affinity values are given separately. The source made the active and inactive calls.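 Rule for the calls, unless noted: active = primary screen active and over 50% activation in each of two duplicate runs; inactive = the rest.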

Chain of Short transient receptor potential channel 6 (Mus musculus) (Q61143 whole entry, looked up): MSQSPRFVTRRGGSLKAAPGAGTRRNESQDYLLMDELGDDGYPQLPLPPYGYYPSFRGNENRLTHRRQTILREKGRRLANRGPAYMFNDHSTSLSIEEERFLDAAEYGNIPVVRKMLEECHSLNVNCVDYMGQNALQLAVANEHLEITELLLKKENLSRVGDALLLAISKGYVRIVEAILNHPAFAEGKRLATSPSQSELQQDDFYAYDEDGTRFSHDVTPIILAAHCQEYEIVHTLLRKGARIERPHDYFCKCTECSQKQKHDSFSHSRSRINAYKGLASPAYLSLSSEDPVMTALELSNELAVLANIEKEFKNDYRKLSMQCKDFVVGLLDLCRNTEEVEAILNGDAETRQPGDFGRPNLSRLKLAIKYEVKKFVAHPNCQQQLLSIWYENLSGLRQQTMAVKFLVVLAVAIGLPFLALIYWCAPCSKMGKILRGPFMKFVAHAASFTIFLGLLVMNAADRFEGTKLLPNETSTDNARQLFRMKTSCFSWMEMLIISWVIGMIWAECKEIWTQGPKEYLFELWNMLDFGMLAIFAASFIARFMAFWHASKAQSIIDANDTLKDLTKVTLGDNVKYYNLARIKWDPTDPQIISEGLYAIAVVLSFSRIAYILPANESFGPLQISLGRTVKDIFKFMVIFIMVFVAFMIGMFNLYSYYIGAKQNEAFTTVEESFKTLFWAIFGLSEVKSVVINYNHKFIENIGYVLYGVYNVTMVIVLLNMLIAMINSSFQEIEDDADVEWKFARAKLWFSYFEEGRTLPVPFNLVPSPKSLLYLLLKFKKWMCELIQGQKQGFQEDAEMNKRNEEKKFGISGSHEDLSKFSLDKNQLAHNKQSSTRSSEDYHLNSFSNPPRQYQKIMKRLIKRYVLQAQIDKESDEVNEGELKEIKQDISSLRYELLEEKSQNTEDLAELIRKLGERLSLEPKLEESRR

As for `O=C(Nc1ccc([N+](=O)[O-])cn1)C1CCCCC1`, the result in assay [1], in assay [2], in [3], in assay [4], in assay [5] and in assay [6] was inactive. For the same compound, the result in assay [7], in [8], in assay [9], in assay [10], in assay [11] and in assay [12] was inactive. The result in [13], in assay [14], in assay [15], in [16] and in assay [17] was inactive.

Regarding `COc1ccc(CN(C2CCCCC2C)S(=O)(=O)c2ccc(S(=O)(=O)N(C)C)cc2)cc1OC` (configuration not stated), the outcome in assay [1], in assay [2], in assay [3], in assay [5], in [6] and in assay [7] was inactive. Besides, the outcome in assay [8], in [9], in assay [10], in [11], in assay [12] and in assay [13] was inactive. Besides, the outcome in assay [14], in [16] and in assay [17] was inactive. Further, the figures for the potentiation in assay [4] and in assay [15] were 12% (active) and 5.84% (active), respectively.

Consider `CCOc1ccc(CN2CCCC(CNC(=O)c3ccc(F)cc3)C2)cc1CO` (configuration not stated), for which the result in assay [1], in assay [2], in assay [3], in assay [4], in assay [5] and in assay [6] was inactive. The result in assay [7], in assay [8], in [9], in assay [10], in assay [11] and in assay [12] was inactive. In addition, the outcome in assay [13], in assay [14], in [15], in [16] and in assay [17] was inactive.

As for `CC(C)(C)C(=O)NCCCc1nc2ccccc2n1CCCOc1ccc(Cl)cc1`, the outcome in assay [1], in assay [2], in assay [3], in [4], in [5] and in assay [6] was inactive. The outcome in [7], in assay [8], in assay [9], in assay [10], in assay [11] and in [12] was inactive. For the same compound, the outcome in assay [13], in [14], in assay [15], in [16] and in assay [17] was inactive.

As to `Fc1ccc(Nc2ncnc3sc4c(c23)CCC4)cc1`, the outcome in [1], in assay [2], in [4], in assay [5], in assay [6] and in [7] was inactive. The outcome in assay [8], in assay [9], in assay [10], in [11], in assay [12] and in [13] was inactive. In addition, the outcome in assay [14], in assay [16] and in assay [17] was inactive. For the same compound, the potentiation is 22% (active) in assay [3] and 50% (active) in [15].

In the case of `CN1CCN(CC#CCn2c3ccccc3c3ccccc32)CC1`, the outcome in assay [1], in assay [2], in assay [5], in assay [6], in [7] and in [8] was inactive. Also, the result in assay [9], in assay [10], in assay [11], in assay [12], in [13] and in assay [14] was inactive. Besides, the result in assay [16] and in [17] was inactive. For the same compound, the potentiation in assay [3] is 10% (active); in [4], 12% (active); in assay [15], 38.7% (active).
